According to PubChem BioAssay (Tox21):
Results filed as inconclusive are left out. Active and inactive are the calls of the source. Unless noted, calls follow the shape of the full dose curve.

What was measured:
[1] = Nuclear factor erythroid 2-related factor 2/antioxidant responsive element (Nrf2/ARE) small molecule agonists: qHTS cell viability counter screen in human keratinocytes (AID 1919968; active = well fitted curve in the direction sought with a large enough effect in the repeat runs; an effect the other way counts as inactive or inconclusive; also: nearly all actives have a fitted effect of over 55% in size)
How it was run: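 CellTiter-Fluor fluorescence, read 1 h after reagent, gave viability in the same wells as the ARE-luciferase assay. KeratinoSens cells (1,500/well) had 23 h compound exposure at 37 C/5% CO2 following 5 h plating.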

[2] = Nuclear factor erythroid 2-related factor 2/antioxidant responsive element (Nrf2/ARE) small molecule agonists: luciferase reporter gene qHTS assay in human keratinocytes (AID 1919969); also: nearly all actives have a fitted effect of over 35% in size; also: potency is read from the fitted curve at half-maximal effect
[3] = target: Gonadotropin-releasing hormone receptor (Homo sapiens) (UniProt P30968); test: Human gonadotropin-releasing hormone receptor (GnRHR) small molecule agonists, calcium flux assay in GnRHR-HEK293 cells (AID 1920063); also: nearly all actives have a fitted effect of over 35% in size
How it was run: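 Agonist mode: compounds at 15 concentrations, in triplicate, went onto calcium dye-loaded GnRHR-HEK293 cells. Intracellular calcium was then followed as 480/540 nm fluorescence at 1 s intervals over 3 min.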

[4] = target: KiSS-1 receptor (Homo sapiens) (UniProt Q969F8); test: Human kisspeptin (KISS1R) small molecule agonists, calcium flux assay in KISS1R-HEK293 cells (AID 1920064; active = well fitted curve in the direction sought with a large enough effect in the repeat runs; an effect the other way counts as inactive or inconclusive)
How it was run: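 Agonist mode: intracellular calcium rise tracked at 1 s intervals over 3 min (480/540 nm) immediately after compound addition to dye-loaded KISS1R-HEK293 stable cells. Each compound tested at 15 concentrations in triplicate.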

[5] = G protein-coupled receptor (GPCR) small molecule agonists, calcium flux assay: HEK293 wild type cell line counter screen (AID 1920065)
How it was run: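 Calcium flux counter screen: compound added in agonist mode at 15 concentrations in triplicate to dye-loaded parental HEK293 cells. Fluorescence (480/540) read kinetically for 3 min; ATP served as positive control.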

[6] = p53 small molecule agonists, cell-based qHTS assay with human liver microsomes (AID 1963577); also: potency is read from the fitted curve at half-maximal effect
How it was run: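 16 h, 37 C exposure of p53RE-bla cells to compounds with human liver microsomes and NADPH (0.5 mg/mL final each); detection via LiveBLAzer mixture, 2 h dark at room temperature.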

[7] = p53 small molecule agonists, cell-based qHTS assay with rat liver microsomes (AID 1963578)
How it was run: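 With rat liver microsomes and NADPH present (0.5 mg/mL final each), p53RE-bla cells are treated with compound for 16 h at 37 C. LiveBLAzer detection mixture is then applied for 2 h at room temperature in the dark.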

[8] = p53 small molecule agonists, cell-based qHTS assay with human liver microsomes: qHTS cell viability counter screen (AID 1963579); also: nearly all actives have a fitted effect of over 45% in size
How it was run: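 In this multiplexed counter screen, the reporter plates were subsequently treated with CellTiter-Glo so that cell viability, reflected by luminescence, could be recorded for p53RE-bla cells dosed 16 h with compounds under microsomal activation (HLM and NADPH).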

[9] = p53 small molecule agonists, cell-based qHTS assay with rat liver microsomes: qHTS cell viability counter screen (AID 1963580); also: nearly all actives have a fitted effect of over 45% in size
How it was run: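 Counter screen for cytotoxicity under metabolic activation: rat liver microsomes and NADPH, 0.5 mg/mL final each, added with compounds to p53RE-bla HCT-116 cells; 16 h at 37 C, then ATP luminescence read.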

[10] = p53 small molecule agonists, cell-based qHTS assay: qHTS cell viability counter screen (AID 1963581); also: nearly all actives have a fitted effect of over 45% in size
How it was run: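 Counter screen read by CellTiter-Glo luminescence (ATP content, 30 min at room temperature), run in the same wells as the beta-lactamase reporter read. HCT-116 p53RE-bla cells saw compounds for 16 h at 37 C.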

[11] = target: 5-hydroxytryptamine receptor 2A (Homo sapiens) (UniProt P28223); test: 5-hydroxytryptamine receptor 2A (HTR2A) small molecule antagonists, cell-based qHTS assay (AID 1963586); also: nearly all actives have a fitted effect of over 45% in size
How it was run: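 CHO cells stably expressing human HTR2A were plated for 18 h at 37 C, then loaded with calcium dye for 1 h. Compounds were preincubated 5 min at room temperature before DOI (4 nM solution) was added. Kinetic fluorescence was read for 3 min.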

[12] = target: 5-hydroxytryptamine receptor 2A (Homo sapiens) (UniProt P28223); test: 5-hydroxytryptamine receptor 2A (HTR2A) small molecule agonists, cell-based qHTS assay (AID 1963587); also: nearly all actives have a fitted effect of over 30% in size
How it was run: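 HTR2A-CHO cells, plated 18 h at 37 C/5% CO2, dye-loaded 1 h at 37 C; compounds in DMSO added by pin tool (agonist mode). Intracellular calcium flux read as kinetic fluorescence on FDSS over 2 min at 1 s intervals.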

[13] = target: Muscarinic acetylcholine receptor M1 (Homo sapiens) (UniProt P11229); test: Cholinergic receptor muscarinic 1 (CHRM1) small molecule antagonists, cell-based qHTS assay (AID 1963588); also: nearly all actives have a fitted effect of over 40% in size
How it was run: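 Compounds were tested at 15 concentrations in three independent runs. Dye-loaded CHRM1-CHO cells were exposed 5 min at room temperature before stimulation by acetylcholine added at 50nM. Intracellular calcium was read kinetically on FDSS for 3 min.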

[14] = target: Muscarinic acetylcholine receptor M1 (Homo sapiens) (UniProt P11229); test: Cholinergic receptor muscarinic 1 (CHRM1) small molecule agonists, cell-based qHTS assay (AID 1963589); also: nearly all actives have a fitted effect of over 35% in size
How it was run: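 Agonist-mode calcium-flux screen: compounds at 15 concentrations, three independent runs, were pin-transferred onto dye-loaded human CHRM1-CHO cells. Fluorescence was then recorded kinetically every second over minutes.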

[15] = cAMP Responsive Elements (CRE) small molecule agonists, cell-based qHTS assay (AID 1963590)
How it was run: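 Agonist mode: compound added to CRE-bla HEK 293T cells (2,000/well, 18 h after plating) for 3 h at 37 C/5% CO2. Reporter activity detected via FRET beta-lactamase substrate, 2 h room-temperature loading.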

[16] = cAMP Responsive Elements (CRE) small molecule antagonists, cell-based qHTS assay (AID 1963591; active = well fitted inhibition curve with a large enough effect in the signal ratio in the repeat runs, not every such curve was filed as active; the % refers to the signal ratio)
How it was run: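 Antagonist mode: compounds are added alongside the adenylyl cyclase activator NKH477 (0.25 uM final) to CRE-bla HEK293T cells for 3 h. LiveBLAzer FRET substrate, 2 h at room temperature, reports bla expression.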

[17] = target: Beta-2 adrenergic receptor (Homo sapiens) (UniProt P07550); test: Adrenergic beta2 receptor (ADRB2) small molecule antagonists, cell-based qHTS assay (AID 1963592); also: series mostly up to about 92 µM; nearly all actives have a fitted effect of over 50% in size
How it was run: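 Assay format: CHO-ADRB2 cells, 18-20hr seeding at 37C/5% CO2, then compound plus 1nM isoproterenol agonist mix for 0.5hr RT. Homogeneous time-resolved fluorescence cAMP detection after 1hr, expressed as 665/615 nm ratio.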

[18] = target: D(2) dopamine receptor (Homo sapiens) (UniProt P14416); test: Dopamine D2 receptor (DRD2) small molecule agonists, cell-based qHTS assay (AID 1963594); also: nearly all actives have a fitted effect of over 35% in size
How it was run: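 HEK293 cells stably expressing DRD2 were cultured 24 h at 37 C, then given Ro20-1724 (0.1 mM final) and compounds for 10 min at room temperature. NKH477 (200nM) was then added for 30 min. cAMP was read by HTRF.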

[19] = target: D(2) dopamine receptor (Homo sapiens) (UniProt P14416); test: Dopamine D2 receptor (DRD2) small molecule antagonists, cell-based qHTS assay (AID 1963595; active = well fitted inhibition curve with a large enough effect in the signal ratio in the repeat runs, with a control signal flat; the % refers to the signal ratio)
How it was run: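 DRD2-HEK293; 0.1 mM Ro20-1724; cpd 10 min RT; NKH477 200 nM + quinpirole 12 nM, 30 min RT; HTRF cAMP (cAMP-d2/anti-cAMP cryptate), 665/620 nm ratio after 1 h.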

Measured: Potency

Sequence of Beta-2 adrenergic receptor (Homo sapiens) (P07550 whole entry, looked up): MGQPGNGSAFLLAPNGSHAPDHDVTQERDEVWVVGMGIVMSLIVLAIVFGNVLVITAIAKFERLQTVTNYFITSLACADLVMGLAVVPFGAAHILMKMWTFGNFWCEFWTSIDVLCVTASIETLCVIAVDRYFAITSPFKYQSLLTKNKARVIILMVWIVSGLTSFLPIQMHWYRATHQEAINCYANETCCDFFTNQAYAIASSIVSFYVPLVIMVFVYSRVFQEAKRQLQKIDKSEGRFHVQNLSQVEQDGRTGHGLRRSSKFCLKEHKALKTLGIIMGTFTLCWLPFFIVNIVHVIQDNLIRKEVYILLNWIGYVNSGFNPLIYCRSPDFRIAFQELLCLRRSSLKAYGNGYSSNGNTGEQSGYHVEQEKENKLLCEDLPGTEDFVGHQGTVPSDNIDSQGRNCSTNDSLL
Sequence of KiSS-1 receptor (Homo sapiens) (Q969F8 whole entry, looked up): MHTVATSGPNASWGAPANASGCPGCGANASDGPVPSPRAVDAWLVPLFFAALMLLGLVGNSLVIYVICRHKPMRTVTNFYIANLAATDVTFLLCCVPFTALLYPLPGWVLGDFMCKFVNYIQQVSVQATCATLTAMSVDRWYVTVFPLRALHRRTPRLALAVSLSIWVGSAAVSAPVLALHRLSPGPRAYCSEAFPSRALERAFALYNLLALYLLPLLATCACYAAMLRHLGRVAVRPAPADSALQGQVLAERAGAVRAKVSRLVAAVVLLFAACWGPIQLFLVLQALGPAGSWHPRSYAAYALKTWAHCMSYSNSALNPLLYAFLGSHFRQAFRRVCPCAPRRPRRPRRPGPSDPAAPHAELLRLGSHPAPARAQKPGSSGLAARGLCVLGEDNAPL
Sequence of Muscarinic acetylcholine receptor M1 (Homo sapiens) (P11229 whole entry, looked up): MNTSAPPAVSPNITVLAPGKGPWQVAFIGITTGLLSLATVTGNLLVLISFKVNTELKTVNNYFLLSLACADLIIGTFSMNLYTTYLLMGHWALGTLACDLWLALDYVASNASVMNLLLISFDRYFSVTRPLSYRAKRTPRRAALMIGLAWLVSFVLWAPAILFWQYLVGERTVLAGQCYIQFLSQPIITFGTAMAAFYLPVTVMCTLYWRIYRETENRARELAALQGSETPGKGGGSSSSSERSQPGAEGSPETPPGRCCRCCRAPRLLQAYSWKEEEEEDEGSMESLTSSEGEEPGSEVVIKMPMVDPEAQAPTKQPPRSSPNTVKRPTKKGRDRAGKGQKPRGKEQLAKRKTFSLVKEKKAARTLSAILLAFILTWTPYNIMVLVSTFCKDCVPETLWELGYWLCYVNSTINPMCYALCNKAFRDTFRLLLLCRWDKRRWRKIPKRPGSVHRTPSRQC
Sequence of 5-hydroxytryptamine receptor 2A (Homo sapiens) (P28223 whole entry, looked up): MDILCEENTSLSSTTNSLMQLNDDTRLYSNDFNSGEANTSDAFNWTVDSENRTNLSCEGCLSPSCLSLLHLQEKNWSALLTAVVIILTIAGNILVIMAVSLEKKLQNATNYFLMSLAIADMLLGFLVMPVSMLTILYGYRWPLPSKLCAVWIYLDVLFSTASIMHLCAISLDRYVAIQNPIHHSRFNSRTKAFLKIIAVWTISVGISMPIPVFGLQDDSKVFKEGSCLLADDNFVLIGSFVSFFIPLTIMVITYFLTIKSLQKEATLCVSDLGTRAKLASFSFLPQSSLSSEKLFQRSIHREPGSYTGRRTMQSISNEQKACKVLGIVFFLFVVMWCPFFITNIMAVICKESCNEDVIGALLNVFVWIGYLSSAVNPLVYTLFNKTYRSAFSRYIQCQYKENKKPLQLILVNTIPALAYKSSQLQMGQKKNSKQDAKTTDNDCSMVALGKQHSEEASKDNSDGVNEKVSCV
Sequence of Gonadotropin-releasing hormone receptor (Homo sapiens) (P30968 whole entry, looked up): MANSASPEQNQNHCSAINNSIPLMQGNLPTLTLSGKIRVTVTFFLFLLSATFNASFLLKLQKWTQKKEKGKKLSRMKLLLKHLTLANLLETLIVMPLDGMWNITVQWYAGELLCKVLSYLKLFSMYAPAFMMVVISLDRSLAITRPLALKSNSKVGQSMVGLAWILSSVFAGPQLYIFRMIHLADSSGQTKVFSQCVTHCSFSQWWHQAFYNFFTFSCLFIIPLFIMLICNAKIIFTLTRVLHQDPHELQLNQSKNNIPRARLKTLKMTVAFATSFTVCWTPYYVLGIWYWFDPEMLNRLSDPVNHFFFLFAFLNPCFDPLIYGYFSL
Sequence of D(2) dopamine receptor (Homo sapiens) (P14416 whole entry, looked up): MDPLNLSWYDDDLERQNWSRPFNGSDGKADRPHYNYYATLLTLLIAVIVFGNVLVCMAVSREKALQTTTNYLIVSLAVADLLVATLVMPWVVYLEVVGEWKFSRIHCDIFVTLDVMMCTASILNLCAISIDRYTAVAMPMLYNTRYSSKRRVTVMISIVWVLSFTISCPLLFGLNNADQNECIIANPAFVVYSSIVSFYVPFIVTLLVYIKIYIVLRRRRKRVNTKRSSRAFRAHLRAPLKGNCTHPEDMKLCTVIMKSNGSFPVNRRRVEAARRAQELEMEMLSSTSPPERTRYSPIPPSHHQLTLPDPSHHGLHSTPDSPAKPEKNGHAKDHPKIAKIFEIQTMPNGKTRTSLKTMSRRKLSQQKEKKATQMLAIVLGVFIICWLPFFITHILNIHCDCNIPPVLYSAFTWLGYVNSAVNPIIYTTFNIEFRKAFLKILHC

CCCCOCCOC(=O)c1cccnc1
inactive: all assays above

CCOC(=O)CS
active: [2] 70.5 µM
not listed: [19]
inactive: all other assays above

Cc1cc(C)cc([N+](=O)[O-])c1
inactive: all assays above

CC1CC(C)C(=O)C1=O (centres undefined)
not listed: [16] | [17] | [19]
inactive: all other assays above

Clc1ccc2n[nH]nc2c1
active: [6] 28.9 µM
not listed: [16] | [18]
inactive: all other assays above

COC(=O)c1ccc(OC)cc1
inactive: all assays above

O=C(O)c1ccncc1
inactive: all assays above

CN(C(=O)C(Cl)Cl)c1ccc(OC(=O)c2ccco2)cc1
inactive: all assays above

CCn1ccnc1CC1COc2ccccc2O1 (centres undefined)
not listed: [18]
inactive: all other assays above

Cc1ccc(C)c(N)c1
inactive: all assays above

CCCCCCCC
inactive: all assays above

Nc1cccc(S(=O)(=O)c2cccc(N)c2)c1
not listed: [16]
inactive: all other assays above

CCNc1nc(NC(C)(C)C)nc(OC)n1
not listed: [16]
inactive: all other assays above

CO[C@@H]1[C@H](OC(=O)/C=C/C=C/C=C/C=C/C(=O)O)CC[C@]2(CO2)[C@H]1[C@@]1(C)O[C@@H]1CC=C(C)C
active: [2] 61.1 µM
not listed: [16]
inactive: all other assays above

C[N+]1(C)CCCC(OC(=O)C(O)(c2ccccc2)c2ccccc2)C1 (centres undefined)
not listed: [13]
inactive: all other assays above

CCCCc1nc2cccnc2n1Cc1ccc(-c2ccccc2-c2nnn[nH]2)cc1
not listed: [15] | [16] | [17]
inactive: all other assays above

N=C(N)c1ccc(OCCCOc2ccc(C(=N)N)cc2)cc1
not listed: [14] | [15] | [19]
inactive: all other assays above

O=C(O)CNC(=O)c1ccc([N+](=O)[O-])cc1
not listed: [13]
inactive: all other assays above
